This note sets out measurements from PubChem BioAssay.

Each structure is given as a SMILES string. Activity calls are given as the source filed them.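 The calls were made as follows, unless noted: active = inhibition above 20% together with a positive visual image hit; inconclusive = visual image hit but inhibition not above 20%; inactive = no visual image hit.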

Assay [1] can be described thus: inhibitors of TNFa-induced NFkB p65 translocation, primary screen, imaging, HUVEC, MLSMR starter and 10KST1 sets (AID 438).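 Also: compound added about 3h40 before a 20 min TNFalpha stimulation.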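 As to inhibition: signal is the nuclear over cytoplasmic p65 intensity ratio per well.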 The note with it: HUVEC TNFa-induced p65 nuclear translocation; cell count: measured here: nuclei count (cytotoxicity indicator), at 2.08 µM; inhibition: at 2 µM, stronger effect = higher value, 0% TNFa-plus-vehicle, 100% no-TNFa wells.
The nature of assay [2]: endothelial E-selectin expression blockers – imaging, HUVEC, immunofluorescence, MLSMR starter and 10KST1 sets, primary screen (AID 487;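 active = visually confirmed hit in the image check and inhibition above 20%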;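 as to inhibition: signal is fraction of cell area covered by stained E-selectin grains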;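 as to nuclei count: 100% = median nuclei count of all wells on the same plate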). The note with it: HUVEC TNFalpha-induced E-selectin immunofluorescence imaging, at 2 µM; inhibition: stronger effect = higher value; nuclei count: measured here: cell number, toxicity.
The nature of assay [3]: Primary imaging screen for DUSP6 inhibitors that restore phospho-Erk in transfected HeLa cells, chemical complementation (AID 609;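 active = compounds giving at least 50% inhibition in the cell-based MKP-3 phosphatase rescue imaging test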;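 as to inhibition: phospho-Erk level distribution per well compared with pooled transfected vehicle control wells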). The note with it: HeLa MKP-3 transfected, phospho-Erk imaging KS statistic, at 10 µM, cells stimulated with TPA for 15 min.
Assay [4] concerns the target Dual specificity protein phosphatase 6 (Homo sapiens) (UniProt Q16828). Described as above. Conditions: HeLa MKP-3 transfected, phospho-Erk imaging KS statistic; at 10 µM; stronger effect = higher value; cells stimulated with TPA for 15 min.
Assay [5] deals with Voltage-gated potassium channel subunit beta-2 (Rattus norvegicus) (UniProt P62483). As to the kind of experiment: inhibitors of rat Kvbeta2 reductase activity – biochemical, NADPH fluorescence, primary screen (AID 622;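 active = fluorescence slope higher than the sample average by over 3 SD, cut at about -0.22 in these data, passing the limit was not always enough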;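 also: slope of raw intensity against log time taken from 70 to 1610 s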). The note with it: recombinant KvBeta, 4-cyanobenzaldehyde reduction, at 10 µM, stronger effect = higher value.
For assay [6] the target is unchanged. As to the kind of experiment: enhancers of rat Kvbeta2 NADPH turnover – biochemical, NADPH fluorescence, primary screen (AID 623;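 active = NADPH fluorescence slope more negative than the mean of all samples by about 3 SD, 99.7% confidence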;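 also: fluorescence intensity change per second fitted from 20 to 320 s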). The note with it: Recombinant KvBeta, NADPH fluorescence decrease slope, 10 min; at 10 µM; stronger effect = lower value.
For assay [7], the target named is Alpha-2C adrenergic receptor (Homo sapiens) (UniProt P18825). As to the kind of experiment: compounds altering alpha2C-coupled GIRK flux – cell-based, HEK293 alpha2C/GIRK1/2, thallium flux, primary screen (AID 624;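 active = fluorescence slope after compound addition differing from the mean of all screened samples at 99.7% confidence, in either direction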;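 also: slope of fluorescence ratio to pre-addition baseline per second over 15 to 24 s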). The note with it: thallium flux BTC fluorescence, at 10 µM, actives lie on both sides.
Assay [8] in a line: loss of swimming-algae plug formation – whole organism, Chlamydomonas reinhardtii, WT vs cilia-less mutant, absorbance, 96-well, primary screen (AID 463189;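 active = inhibition at or above 50% relative to wild type and mutant plate controls; inactive = inhibition below 50%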;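 also: 0% = wild type cc124 cells in DMSO and 100% = ciliumless bld1 mutant cells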). Conditions: Chlamydomonas reinhardtii gravitaxis, OD600 absorbance, 2 days; at 10 µM; stronger effect = higher value.
Where [9] appears, read: measured here: cell density z-score.
Setting [10] is: measured here: nuclear c-Myc green intensity z-score.
The mark [11] stands for this setting: measured here: nuclear pErk red intensity z-score, stronger effect = higher value.

Voltage-gated potassium channel subunit beta-2 (Rattus norvegicus), sequence (P62483 whole entry, looked up): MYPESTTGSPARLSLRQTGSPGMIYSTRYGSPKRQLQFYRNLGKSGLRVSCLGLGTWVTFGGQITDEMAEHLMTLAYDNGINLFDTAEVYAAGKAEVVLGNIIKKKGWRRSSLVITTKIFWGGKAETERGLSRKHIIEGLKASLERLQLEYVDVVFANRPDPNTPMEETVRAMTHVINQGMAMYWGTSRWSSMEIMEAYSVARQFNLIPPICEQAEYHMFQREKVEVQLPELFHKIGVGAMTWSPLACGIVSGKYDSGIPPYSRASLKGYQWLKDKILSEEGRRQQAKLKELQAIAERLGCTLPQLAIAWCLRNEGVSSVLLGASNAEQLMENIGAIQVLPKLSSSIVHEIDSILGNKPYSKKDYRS
Dual specificity protein phosphatase 6 (Homo sapiens), sequence (Q16828 whole entry, looked up): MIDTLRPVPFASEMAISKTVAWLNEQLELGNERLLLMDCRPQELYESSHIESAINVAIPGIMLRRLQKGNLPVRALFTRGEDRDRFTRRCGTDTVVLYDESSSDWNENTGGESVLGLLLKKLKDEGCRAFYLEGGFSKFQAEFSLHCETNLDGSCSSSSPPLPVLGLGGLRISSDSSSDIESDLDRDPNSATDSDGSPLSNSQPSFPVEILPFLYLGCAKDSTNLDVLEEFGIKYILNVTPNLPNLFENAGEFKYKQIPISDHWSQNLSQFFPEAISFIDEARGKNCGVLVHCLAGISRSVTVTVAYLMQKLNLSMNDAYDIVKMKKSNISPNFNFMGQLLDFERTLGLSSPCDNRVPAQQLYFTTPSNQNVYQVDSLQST
Alpha-2C adrenergic receptor (Homo sapiens), sequence (P18825 whole entry, looked up): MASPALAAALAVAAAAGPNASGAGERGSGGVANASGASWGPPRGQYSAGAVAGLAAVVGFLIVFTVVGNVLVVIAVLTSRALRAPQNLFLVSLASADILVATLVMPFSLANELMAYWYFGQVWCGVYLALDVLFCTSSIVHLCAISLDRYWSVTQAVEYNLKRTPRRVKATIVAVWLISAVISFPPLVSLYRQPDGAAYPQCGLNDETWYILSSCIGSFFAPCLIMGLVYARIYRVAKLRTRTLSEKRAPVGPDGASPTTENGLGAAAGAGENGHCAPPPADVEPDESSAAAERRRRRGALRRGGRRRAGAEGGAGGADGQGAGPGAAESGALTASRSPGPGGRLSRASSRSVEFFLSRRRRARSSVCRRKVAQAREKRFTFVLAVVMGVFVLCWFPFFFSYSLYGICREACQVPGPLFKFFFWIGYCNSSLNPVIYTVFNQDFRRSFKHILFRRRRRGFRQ

The inhibition is the relative decrease from the control value, in per cent. Take `CC1(C)CC(=O)C2=C(C1)Oc1nc3ccccc3cc1C2C(C#N)C#N` (stereo unspecified): the cell count in assay [1] was determined as 373. In addition, the inhibition in assay [1] was -3.7% (inactive); in assay [2] it was -108% (inactive); in assay [4] it was -12.3% (inactive); in assay [8], 26.7% (inactive). In assay [2], this molecule showed a nuclei count of 134%. Moreover, the z-score is -0.147 in assay [3] (setting [9]), -0.642 in assay [3] (setting [10]) and -1.04 in assay [3] (setting [11]). The fluorescence slope in assay [5] is -0.414 (inactive). In assay [6], the NADPH fluorescence slope was -0.000128 (inactive). Further, in assay [7], the slope is 0.00783 (inactive).

With `COc1cccc(C2C(C(=O)c3cccs3)=C(O)C(=O)N2c2cc(C)on2)c1` (stereo unspecified), the cell count in assay [1] amounted to 316. The inhibition in assay [1] is -1.9% (inactive); in assay [2], -91.3% (inactive); in assay [4] it was -7.01% (inactive); in assay [8], -2.3% (inactive). Also, the nuclei count in assay [2] came to 148%. Moreover, the values for the z-score in assay [3] (setting [9]), in assay [3] (setting [10]) and in assay [3] (setting [11]) were -0.295, -1.2 and 1.95, respectively. The fluorescence slope in assay [5] was -0.427 (inactive). In assay [6], the NADPH fluorescence slope was -0.000129 (inactive). In assay [7], the slope was 0.00539 (inactive).

For `CCCCc1cc(=O)oc2c(CN(C)C)c(O)c(Cl)cc12`, the cell count in assay [1] worked out at 409. In addition, the inhibition in assay [1] was -5.1% (inactive); in assay [2] it was -156% (inactive); in assay [4], -5.26% (inactive); in assay [8] it was 0.735% (inactive). Further, the nuclei count in assay [2] was found to be 164%. Moreover, the z-score is -0.211 in assay [3] (setting [9]), -0.0215 in assay [3] (setting [10]) and 0.835 in assay [3] (setting [11]). Further, the fluorescence slope in assay [5] was -0.163 (inactive). Moreover, in assay [6], the NADPH fluorescence slope is 2.2e-05 (inactive). For the same molecule, the slope in assay [7] was 0.0046 (inactive).

`COCCN(CCOC)C(=O)C12CCC(C)(C(=O)C1)C2(C)C` (stereo unspecified): the cell count in assay [1] came out at 237. Besides, the inhibition in assay [1] was -4.2% (inactive); in assay [2] it was 17.3% (inactive); in assay [4], 10.5% (inactive); in assay [8], -24.6% (inactive). Also, the nuclei count in assay [2] was found to be 124%. In addition, the z-score in assay [3] (setting [9]) turned out to be 0.486; in assay [3] (setting [10]), 2.03; in assay [3] (setting [11]), 1.23. The fluorescence slope in assay [5] is -0.458 (inactive). Further, the NADPH fluorescence slope in assay [6] was -5.9e-05 (inactive). Further, in assay [7], the slope was 0.00572 (inactive).

Take `CC1CCCCN1C(=O)C12CCC(C)(/C(=N/O)C1)C2(C)C` (stereo unspecified): the cell count in assay [1] stood at 333. In addition, the inhibition was -6.9% (inactive) in assay [1], -75.4% (inactive) in assay [2], 5.26% (inactive) in assay [4] and -7.07% (inactive) in assay [8]. In assay [2], this molecule showed a nuclei count of 141%. Moreover, the z-score in assay [3] (setting [9]) was -1.18; in assay [3] (setting [10]), 2.22; in assay [3] (setting [11]), 1.3. The fluorescence slope in assay [5] is -0.407 (inactive). In assay [6], the NADPH fluorescence slope is -0.000148 (inactive). Moreover, the slope in assay [7] is 0.00568 (inactive).

Turning to `CCCc1cc(=O)oc2c(CN3CCN(C)CC3)c(O)c(Cl)cc12`, in assay [1], the cell count came out at 332. In addition, the inhibition in assay [1] is 1.4% (inactive); in assay [2], 4.8% (inactive); in assay [4], 1.6e-07% (inactive); in assay [8], -8.3% (inactive). In assay [2], this molecule gave a nuclei count of 163%. Also, the z-score in assay [3] (setting [9]) was 1.29; in assay [3] (setting [10]), -0.833; in assay [3] (setting [11]) it was -1.37. The fluorescence slope in assay [5] was -0.229 (inactive). Besides, the NADPH fluorescence slope in assay [6] was -1.7e-05 (inactive). In addition, the slope in assay [7] was 0.00587 (inactive).

For `C=CCNc1nc(-c2cccc(OC)c2O)nc2ccccc12`, in assay [1], the cell count worked out at 347. For the same molecule, the inhibition in assay [1] was 5.6% (inactive); in assay [2] it was -92.9% (inactive); in assay [4], 7.01% (inactive); in assay [8], 1.52% (inactive). Moreover, in assay [2], the nuclei count was 101%. Also, the figures for the z-score in assay [3] (setting [9]), in assay [3] (setting [10]) and in assay [3] (setting [11]) were -0.736, 0.355 and 1.19, respectively. Besides, the fluorescence slope in assay [5] was -0.415 (inactive). The NADPH fluorescence slope in assay [6] was -0.000104 (inactive). Also, the slope in assay [7] is 0.00503 (inactive).

`COc1ccc(C(=O)Cn2c(Br)nc3c2c(=O)n(C)c(=O)n3C)cc1OC`: the cell count in assay [1] stood at 296. For the same molecule, the inhibition in assay [1] was -12.5% (inactive); in assay [2], 28.7% (inactive); in assay [4], -1.75% (inactive); in assay [8], -16.3% (inactive). In assay [2], this molecule returned a nuclei count of 116%. Moreover, the z-score was -1.61 in assay [3] (setting [9]), 0.384 in assay [3] (setting [10]) and -0.0762 in assay [3] (setting [11]). Moreover, in assay [5], the fluorescence slope was -0.471 (inactive). Also, the NADPH fluorescence slope in assay [6] is -1.3e-05 (inactive). In assay [7], the slope was 0.00557 (inactive).
